High-throughput results: PubChem, National Center for Advancing Translational Sciences (NCATS)
A selection: hits, their analogues and other compounds. The true share with any hit is near 3.8%.
TGFb inhibitor – blocks TGF-b signaling; HepG2 CAGA-GFP TGF-b/SMAD3 reporter, GFP fluorescence, 18 h; TGF-beta stimulated, 500 pg/mL final; Potency, µM (titrated, usually from 46.1 µM), without a hit: at the highest dose activity, negative = inhibition, most hits filed as inhibitors; 410,000 tested, 1.2% active; AID 588855; also: % is scaled to controls: 0 for no effect and ±100 for the full control effect; nearly all actives have a fitted effect of over 65% in size
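HEPG2 CAGA-GFP, 1000 cells/well; 2 h settle, 37 C; cpd via pin tool; TGF-b 500 pg/mL final; 18 h, 37 C; GFP imaging ex488/em500-530; %Activity normalised to -TGF-b and +DMSO controls; CRC fit, curve class.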
ATXN2 expr inh – inhibitors of ATXN2 expression; Potency, µM (highest dose often 57 µM), for the others: top-dose activity change, negative = inhibition, most hits filed as inhibitors; AID 1745845; HEK-293 ATXN2-luciferase reporter, luminescence, 24 h; 360,000 tested, 0.72% active; also: % is scaled to controls: 0 for no effect and ±100 for the full control effect; nearly all actives have a fitted effect of over 55% in size
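ATXN2-luciferase reporter cells (luciferase flanked by upstream and downstream ATXN2 gene portions) were treated 24 h at 37 °C with compounds at up to 57 uM. SteadyGlo luminescence gave expression; GF-AFC fluorescence gave viability.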
HepG2 tox-1 – kills HepG2 cells in TGF-b inhibitor counter-screen. HepG2 CAGA-GFP viability, ATP luminescence, 18 h. Potency, µM (titrated, usually from 46.1 µM), inactives show top-dose activity change, negative = cytotoxicity, most hits filed as cytotoxic. 410,000 tested, 0.76% active
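HepG2 CAGA-GFP cells (1000/well, DMEM with 1% FBS) received compound, then TGF-beta at 500 pg/mL final, and were incubated 18 hours at 37 degrees C. Viability was read by CellTiter-Glo luminescence. Media-only wells were set as complete cell-killing and DMSO as no toxicity.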
ATXN viability – reduces viability in counter-screen for ATXN expression inhibitors | 400,000 tested, 0.49% active | Potency, µM (doses to about 56.7 µM), actives largely listed as cytotoxic | S2 cells (HEK-293 line with an ATXN2-luciferase reporter) viability, CellTiter-Fluor protease fluorescence, 24 h; also: nearly all actives have a fitted effect of over 40% in size
HT1080 IDH1KD tx – kills HT-1080 cells with IDH1 knockdown; Potency, µM (doses to about 46.1 µM), without a hit: at the top dose activity, negative = toxicity, usual class: cytotoxic; HT-1080 IDH1 knockdown viability, ATP luminescence, 48 h; AID 686971; 360,000 tested, 2% active;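 also: 0% = DMSO wells and -100% = cell-free medium wells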
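Assay cells: HT-1080 with IDH1 knockdown, 750 per well, RPMI/5% FBS. Exposure: 48 h at 37 °C following 2 h pre-incubation. Read: CellTiter-Glo luminescence; fitted concentration-response, curve class assigned.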
HT1080NT lethal – kills 2HG-producing HT-1080-NT fibrosarcoma cells | AID 686970 | HT-1080-NT fibrosarcoma viability, CellTiter-Glo ATP luminescence, 48 h | 360,000 tested, 1.6% active | Potency, µM (titrated, usually from 46.1 µM), for inactives: at the highest dose activity, negative = less viability, actives largely listed as cytotoxic;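 also: NT is the 2HG producing partner of a matched IDH1 knockdown line; 0% = DMSO-treated cells and -100% = media-only wells without cells; nearly all actives have a fitted effect of over 55% in size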
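HT-1080-NT; 750 cells/well; 5% FBS RPMI; 48 h compound, 37 degrees C; CellTiter-Glo luminescence; curve fitting and curve-class assignment.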
TGFb CAGA inh – confirmation of TGF-b signaling inhibitors in HepG2 reporter cells | AID 720534 | 1,600 tested, 63% active | HepG2 CAGA-GFP TGF-b reporter, GFP fluorescence, 18 h; cells stimulated with TGF-beta, 500 pg/mL | shares compounds with TGFb inhibitor | Potency, µM (series often up to 46.1 µM), inactives show at the highest dose activity, negative = inhibition, hits mostly inhibitors; also: % is scaled to controls: 0 for no effect and ±100 for the full control effect; nearly all actives have a fitted effect of over 65% in size
HepG2 tox-2 – HepG2 cytotoxicity, TGF-b inhibitor counterscreen | Potency, µM (top dose mostly 46.1 µM), inactives show top-dose activity, negative = cytotoxicity, hits mostly inhibitors | AID 720535 | shares compounds with TGFb inhibitor | HepG2 CAGA-GFP viability, ATP luminescence, 18 h; cells stimulated with TGF-beta, 500 pg/mL | 1,600 tested, 27% active; also: % is scaled to controls: 0 for no effect and ±100 for the full control effect; nearly all actives have a fitted effect of over 70% in size
TGFb CCL64 inh – TGF-b inhibition, CCL64 orthogonal assay; CCL64 CAGA-GFP reporter, TGF-b stimulated, GFP fluorescence, 18 h; shares compounds with TGFb inhibitor; AID 720536; 1,600 tested, 41% active; Potency, µM (highest dose often 46.1 µM), inactives show top-dose activity, negative = inhibition, hits mostly inhibitors; also: nearly all actives have a fitted effect of over 65% in size
COP TGFb inh – blocks TGF-b signaling in HepG2 COP reporter. shares compounds with TGFb inhibitor. HepG2 COP-GFP TGF-b reporter, GFP fluorescence, 18 h; cells stimulated by added recombinant TGF-beta. Potency, µM (top dose mostly 46.1 µM), for the others: at the top dose activity, negative = inhibition, hits mostly inhibitors. 1,600 tested, 3% active; also: nearly all actives have a fitted effect of over 70% in size
* marks the source's active call; other numbers are inactive results; i = inactive; ? = inconclusive; · = not tested or not shown. Calls follow the shape of the dose curve; as a rule, active = well fitted curve in the direction sought with a large enough effect; inconclusive = small, poorly fitted or top-dose-only effect, or another doubt; inactive = no such curve, though single readings can be large; an effect the other way counts as inactive or inconclusive. Potency is read from the fitted curve at half-maximal effect.

SMILES	TGFb inhibitor	ATXN2 expr inh	HepG2 tox-1	ATXN viability	HT1080 IDH1KD tx	HT1080NT lethal	TGFb CAGA inh	HepG2 tox-2	TGFb CCL64 inh	COP TGFb inh
COc1ccc(CNC(=O)C[C@H]2C[C@H](C(=O)N(C(C)C)C(C)C)[C@@]3(C)c4[nH]c5ccc(Cl)cc5c4CCN3C2=O)cc1OC	14µM*	?	-12%	?	-24%	-19%	8.2µM*	?	?	62%
CC(C)(C)c1ccc(-n2nc(C(N)=O)c(O)cc2=O)cc1	8%	19%	-21%	?	1%	-4%	·	·	·	·
COc1ccc(Cn2nnnc2C(c2ccccn2)N2CCN(c3ccc(O)cc3)CC2)cc1 (stereo not given)	-17%	·	-14%	·	·	·	·	·	·	·
CC(C)C(=O)Nc1nc2c(ncn2[C@H]2CC(O)[C@@H](CO)O2)c(=O)[nH]1 (stereo not given in full)	-8%	·	-10%	·	·	·	·	·	·	·
NC(=S)N=Nc1c(O)n(CCCl)c2ccc(Br)cc12	?	?	-18%	?	-9%	-2%	-12%	?	?	2%
CCOC(=O)C1=CCN(S(=O)(=O)c2ccccc2F)C1c1cccc(Cl)c1 (stereo not given)	11µM*	-22%	-18%	?	-1%	-3%	?	3%	?	-1%
O=S1(=O)[C@H]2CC3O[C@]2(C[C@@H]3c2ccc(F)cc2)CN1Cc1ccc(Cl)cc1	7.1µM*	-15%	1%	i	-1%	-10%	?	-9%	-11%	-4%
Cc1cc(C)cc(C(=O)N2CC(=O)Nc3ccccc32)c1	10µM*	4%	-11%	?	0.52µM*	1.2µM*	7.3µM*	7%	8.2µM*	-3%
CC[C@]12c3[nH]c4cc(-c5ccco5)ccc4c3CCN1C(=O)[C@@H](CC(=O)NC/C=C(\C)CCC=C(C)C)C[C@@H]2C(=O)N1CCN(C(=O)c2ccco2)CC1	10µM*	?	-20%	i	?	-20%	10µM*	-13%	13µM*	2%
CCc1nc2ccccc2c(C(=O)OCC(=O)Nc2cccc(S(=O)(=O)NC3=NCCCCC3)c2)c1C	11µM*	22µM*	-22%	?	?	?	7.3µM*	?	?	21%
CC1(C(=O)NCC2CCCCC2)CCN1C(=O)Cc1ccc(-c2ccccc2)cc1 (stereo not given)	?	-4%	-53%	i	?	?	-8%	-29%	?	15%
CCC(=O)O[C@]1(C(=O)COC)[C@@H](C)C[C@H]2[C@@H]3CCC4=CC(=O)C=C[C@]4(C)C3(F)[C@@H](O)C[C@@]21C (stereo not given in full)	·	-1%	·	i	·	·	·	·	·	·
COc1cc(OC)c(N(C)C(=O)c2nn(C)c3c2CSc2ccccc2-3)cc1Cl	?	·	-40%	·	·	·	·	·	·	·
CN(C)[C@@H]1C(=O)C(C(N)=O)=C(O)[C@@]2(O)C(=O)C3=C(O)c4c(O)cccc4C[C@H]3C[C@@H]12	·	-11%	·	i	·	·	·	·	·	·
CCC(C)NS(=O)(=O)c1ccc(NC(=O)C(Sc2ccccc2)c2ccccc2)cc1 (stereo not given)	13µM*	?	-25%	?	?	-28%	?	?	?	53%
CCOc1cc2c(cc1O)C(=NOC)CC1C2CCC2(C)C(O)CCC12 (stereo not given)	18µM*	11%	-17%	i	1.5µM*	1.6µM*	7.3µM*	-7%	7.3µM*	-2%
Oc1ccc(C[C@H]2CNC(=S)N2CC2CCCN2C[C@H](Cc2ccccc2)N2C[C@H](Cc3ccc(O)cc3)N(CC3CCCCC3)C2=S)cc1 (stereo not given in full)	5.6µM*	?	-52%	?	26µM*	?	15µM*	?	4.1µM*	30%
O=C(NNC(=O)C1CCC1)c1ccc(Br)cc1	11%	4%	-6%	i	14%	28%	·	·	·	·
CC(C)C[C@@H](CN1CCCC1CN1C(=S)NC[C@@H]1Cc1ccc(O)cc1)N1C[C@H](Cc2ccc(O)cc2)N(CCc2ccccc2)C1=S (stereo not given in full)	5.6µM*	?	6.3µM*	28µM*	?	?	15µM*	?	8.2µM*	-3%
O=C(Nc1cccc(Cl)c1)c1cc(N=Nc2ccc([N+](=O)[O-])cc2Cl)ccc1O	?	·	-57%	?	-17%	-13%	4.6µM*	5.2µM*	2.3µM*	77%
CC1=C(Nc2ccc(C(=O)O)cc2)C(=O)c2ccccc2C1=O	7.9µM*	-13%	-59%	?	?	?	15µM*	?	-20%	22%
Cc1c(C(=O)NCCN2CCOCC2)cnn1-c1nccc(-c2cc3ccccc3o2)n1	·	·	·	i	·	·	·	·	·	·
COC(=O)C1Cc2c([nH]c3ccccc23)C2CCC(=O)N12 (stereo not given)	2%	·	-26%	i	14%	-3%	·	·	·	·
CN(CC(=O)Nc1cccc(F)c1)C(=O)c1cccc(S(=O)(=O)N2CC3(C)CC2CC(C)(C)C3)c1 (stereo not given)	11µM*	-1%	-21%	?	-22%	-13%	16µM*	-29%	?	47%
NNC(=O)c1ccc(S(=O)(=O)N2CCc3ccccc32)cc1	-16%	-11%	2%	i	-12%	-6%	·	·	·	·
COc1ccc(NS(=O)(=O)c2ccc3[nH]c4c(c3c2)CCCCC4)cc1	?	?	-59%	?	·	·	·	·	·	·
O=C1C=C(NC2=CC3OC(c4ccccc4)OCC3OC2=O)CCC1 (stereo not given)	10µM*	-25%	-18%	?	21µM*	-26%	10µM*	?	13µM*	27%
